A short description of experiment [1]: NCI Yeast Anticancer Drug Screen. Data for the rad50 strain (AID 155).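 Also: 0% = growth of vehicle-only cultures of the same strain.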 The conditions noted are these: S. cerevisiae rad50 strain growth inhibition, active compounds read high. A digest of the protocol: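 Growth of the mutant yeast was measured after compound exposure and referenced to vehicle-treated cultures.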
Experiment [2] can be described thus: NCI Yeast Anticancer Drug Screen. Data for the mec2-1 strain (AID 157). The note with it: S. cerevisiae mec2-1 strain, active compounds read high. A digest of the protocol: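 Using mec2-1 yeast: add compound, measure growth, express inhibition versus vehicle-treated cultures.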
A short description of experiment [3]: NCI Yeast Anticancer Drug Screen. Data for the sgs1 mgt1 strain (AID 161).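 Also: 0% = growth of cultures given vehicle only.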 The note with it: S. cerevisiae sgs1 mgt1 strain, active compounds read high. Put shortly: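 Growth of a repair-deficient yeast mutant was monitored after compound treatment and expressed as inhibition relative to vehicle-treated cultures.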
Experiment [4] is described as follows: NCI Yeast Anticancer Drug Screen. Data for the cln2 rad14 strain (AID 165).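 Also: 0% = growth equal to vehicle treated cultures.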 The note with it: S. cerevisiae cln2 rad14 strain, active compounds read high. A digest of the protocol:
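Yeast strain cln2 rad14, bearing defects in cell cycle control and DNA repair, serves as the test system; values reflect growth inhibition compared with vehicle.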

Experiment [5] is described as follows: NCI Yeast Anticancer Drug Screen. Data for the bub3 strain (AID 167). The note with it: S. cerevisiae bub3 mutant strain, active compounds read high. Put shortly:
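Whole-cell yeast assay. The mutant strain was incubated with compounds, and growth inhibition was determined by comparison with vehicle-treated cells.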

Experiment [6] can be described thus: NCI Yeast Anticancer Drug Screen. Data for the mlh1 rad18 strain (AID 175). The note with it: S. cerevisiae mlh1 rad18 strain growth inhibition, active compounds read high. A digest of the protocol: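 Steps: expose repair-defective yeast to compound; measure growth; express inhibition against vehicle-treated controls.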
Where [7] appears, read: at 5.0 µM (retest, dose inferred, filed as 0.5).
Setting [8] is: at 50.0 µM (retest, dose inferred, filed as 5.0).

Compounds without any hit were thinned out: in the full panel of roughly 79,000, 15% have a hit. Unmarked numbers belong to inactive results. Calls of active or inactive are those of the source. Rule as the data show it: active = growth inhibition above about 70%; inactive = the rest.

Turning to `O=[N+]([O-])c1ccccc1NCCO`, the growth inhibition in experiment [1] (setting [7]) is 1%; in experiment [1] (setting [8]), -2%; in experiment [1] (at 50.0 µM), -10.2%; in experiment [2] (setting [7]) it was 3%; in experiment [2] (setting [8]) it was 0%; in experiment [2] (at 50.0 µM), -5.65%. Besides, the growth inhibition is -2% in experiment [3] (setting [7]); -12% in experiment [3] (setting [8]); -0.15% in experiment [3] (at 50.0 µM); 2% in experiment [4] (setting [7]); 4% in experiment [4] (setting [8]); 28.8% in experiment [4] (at 50.0 µM). Besides, the growth inhibition is 3% in experiment [5] (setting [7]); 2% in experiment [5] (setting [8]); -14.2% in experiment [5] (at 50.0 µM); 2% in experiment [6] (setting [7]); 3% in experiment [6] (setting [8]); -24.9% in experiment [6] (at 50.0 µM).
As for `CC1C(=O)C(C)C(c2ccccc2)N(C)C1c1ccccc1` (configuration not stated), the growth inhibition in experiment [1] (setting [7]) was 81% (active); in experiment [1] (setting [8]), 98% (active); in experiment [1] (at 50.0 µM) it was 99% (active); in experiment [2] (setting [7]), 42%; in experiment [2] (setting [8]), 99% (active); in experiment [2] (at 50.0 µM) it was 99.1% (active). Besides, the growth inhibition in experiment [3] (setting [7]) is 81% (active); in experiment [3] (setting [8]), 98% (active); in experiment [3] (at 50.0 µM) it was 99.3% (active); in experiment [4] (setting [7]) it was 31%; in experiment [4] (setting [8]), 98% (active); in experiment [4] (at 50.0 µM) it was 99% (active). Besides, the growth inhibition in experiment [5] (setting [7]) was 42%; in experiment [5] (setting [8]), 95% (active); in experiment [5] (at 50.0 µM) it was 99.4% (active); in experiment [6] (setting [7]) it was 63%; in experiment [6] (setting [8]), 98% (active); in experiment [6] (at 50.0 µM) it was 99.1% (active).
In the case of `CCOC(=O)/C(=C\N1C(=O)/C(=C\C(C)=C\c2ccccc2)SC1=S)C(=O)c1ccccc1`, the growth inhibition in experiment [1] (setting [7]) is -8%; in experiment [1] (setting [8]) it was 0%; in experiment [1] (at 50.0 µM), 55%; in experiment [2] (setting [7]), -10%; in experiment [2] (setting [8]), 22%; in experiment [2] (at 50.0 µM), 58%. For the same compound, the growth inhibition in experiment [3] (setting [7]) is -3%; in experiment [3] (setting [8]), 14%; in experiment [3] (at 50.0 µM), 52.5%; in experiment [4] (setting [7]), -18%; in experiment [4] (setting [8]), 2%; in experiment [4] (at 50.0 µM) it was 57%. For the same compound, the growth inhibition was -8% in experiment [5] (setting [7]); 39% in experiment [5] (setting [8]); 70.2% (active) in experiment [5] (at 50.0 µM); -2% in experiment [6] (setting [7]); 20% in experiment [6] (setting [8]); 77% (active) in experiment [6] (at 50.0 µM).
For `COc1ccc2ccccc2c1/C=C/C(=O)c1ccccc1`, the growth inhibition in experiment [1] (setting [7]) was -3%; in experiment [1] (setting [8]) it was 34%; in experiment [1] (at 50.0 µM), 54.6%; in experiment [2] (setting [7]), 7%; in experiment [2] (setting [8]), 43%; in experiment [2] (at 50.0 µM) it was 19.4%. In addition, the growth inhibition was 11% in experiment [3] (setting [7]); 47% in experiment [3] (setting [8]); 42.4% in experiment [3] (at 50.0 µM); -19% in experiment [4] (setting [7]); 40% in experiment [4] (setting [8]); 56.2% in experiment [4] (at 50.0 µM). Moreover, the growth inhibition in experiment [5] (setting [7]) is -8%; in experiment [5] (setting [8]) it was 58%; in experiment [5] (at 50.0 µM) it was 46%; in experiment [6] (setting [7]), 1%; in experiment [6] (setting [8]), 72% (active); in experiment [6] (at 50.0 µM) it was 46.4%.
On to `Cc1nc2ccc(NCCN(C)C)c3c(=O)c4cc(O)ccc4n1c23`, for which the growth inhibition in experiment [1] (setting [7]) is 25%; in experiment [1] (setting [8]) it was 63%; in experiment [1] (at 50.0 µM), -20.4%; in experiment [2] (setting [7]) it was -3%; in experiment [2] (setting [8]), 12%; in experiment [2] (at 50.0 µM), 20.4%. Further, the growth inhibition was -4% in experiment [3] (setting [7]); 16% in experiment [3] (setting [8]); -4.45% in experiment [3] (at 50.0 µM); 3% in experiment [4] (setting [7]); 16% in experiment [4] (setting [8]); 11.2% in experiment [4] (at 50.0 µM). Moreover, the growth inhibition in experiment [5] (setting [7]) is 13%; in experiment [5] (setting [8]) it was 13%; in experiment [5] (at 50.0 µM), 1.4%; in experiment [6] (setting [7]), -3%; in experiment [6] (setting [8]), 20%; in experiment [6] (at 50.0 µM), 61.4%.
Take `c1c[n+](CCC2CCCCC2)ccn1`: the growth inhibition is -15% in experiment [1] (setting [7]); 6% in experiment [1] (setting [8]); 89% (active) in experiment [1] (at 50.0 µM); -14% in experiment [2] (setting [7]); -23% in experiment [2] (setting [8]); 97% (active) in experiment [2] (at 50.0 µM). The growth inhibition in experiment [3] (setting [7]) was -33%; in experiment [3] (setting [8]), -21%; in experiment [3] (at 50.0 µM), 94.3% (active); in experiment [4] (setting [7]), -26%; in experiment [4] (setting [8]), 10%; in experiment [4] (at 50.0 µM), 73.1% (active). For the same compound, the growth inhibition is -6% in experiment [5] (setting [7]); 28% in experiment [5] (setting [8]); 63.7% in experiment [5] (at 50.0 µM); -28% in experiment [6] (setting [7]); 3% in experiment [6] (setting [8]); 69.5% in experiment [6] (at 50.0 µM).
For `CC(C)C1=CC(=O)C(C)(C2C(O)CC3(C)C4CC=C5C(CCC(O)C5(C)C)C4(C)C(=O)CC23C)O1` (configuration not stated), the growth inhibition in experiment [1] (setting [7]) is 65%; in experiment [1] (setting [8]) it was 80% (active); in experiment [1] (at 50.0 µM), 73.2% (active); in experiment [2] (setting [7]), 78% (active); in experiment [2] (setting [8]), 87% (active); in experiment [2] (at 50.0 µM), 74.5% (active). The growth inhibition in experiment [3] (setting [7]) is 64%; in experiment [3] (setting [8]), 74% (active); in experiment [3] (at 50.0 µM) it was 68.8%; in experiment [4] (setting [7]), 54%; in experiment [4] (setting [8]) it was 83% (active); in experiment [4] (at 50.0 µM), 75% (active). Moreover, the growth inhibition in experiment [5] (setting [7]) was 78% (active); in experiment [5] (setting [8]), 86% (active); in experiment [5] (at 50.0 µM), 62.2%; in experiment [6] (setting [7]) it was 85% (active); in experiment [6] (setting [8]), 89% (active); in experiment [6] (at 50.0 µM), 69.4%.
As to `S=c1ncc2c([nH]1)C1c3ccccc3C2c2ccccc21`, the growth inhibition was -9% in experiment [1] (setting [7]); 98% (active) in experiment [1] (setting [8]); 86% (active) in experiment [1] (at 50.0 µM); -6% in experiment [2] (setting [7]); 98% (active) in experiment [2] (setting [8]); 92% (active) in experiment [2] (at 50.0 µM). The growth inhibition in experiment [3] (setting [7]) is 2%; in experiment [3] (setting [8]), 98% (active); in experiment [3] (at 50.0 µM) it was 90.1% (active); in experiment [4] (setting [7]) it was 27%; in experiment [4] (setting [8]), 99% (active); in experiment [4] (at 50.0 µM), 88% (active). In addition, the growth inhibition in experiment [5] (setting [7]) was 16%; in experiment [5] (setting [8]), 98% (active); in experiment [5] (at 50.0 µM), 92.4% (active); in experiment [6] (setting [7]), -1%; in experiment [6] (setting [8]), 98% (active); in experiment [6] (at 50.0 µM) it was 90.5% (active).
As for `NC(=O)CC1CCC(c2ccccc2)CC1` (configuration not stated), the growth inhibition in experiment [1] (setting [7]) was -1%; in experiment [1] (setting [8]), -59%; in experiment [1] (at 50.0 µM) it was 44%; in experiment [2] (setting [7]) it was -6%; in experiment [2] (setting [8]), -23%; in experiment [2] (at 50.0 µM), 6.95%. The growth inhibition is -1% in experiment [3] (setting [7]); -14% in experiment [3] (setting [8]); 77.3% (active) in experiment [3] (at 50.0 µM); 2% in experiment [4] (setting [7]); -8% in experiment [4] (setting [8]); -47.6% in experiment [4] (at 50.0 µM). Besides, the growth inhibition is -12% in experiment [5] (setting [7]); -53% in experiment [5] (setting [8]); 12.7% in experiment [5] (at 50.0 µM); 0% in experiment [6] (setting [7]); -31% in experiment [6] (setting [8]); 41.8% in experiment [6] (at 50.0 µM).
